Shown are actives, neighbours in structure and some others; about 2.9% of the full set was active somewhere.
PME-1 primary: PME-1 (human) inhibition; Q9Y570; recombinant PME-1, FP-Rh probe fluorescence polarization; inhibition, % at 5.9 µM; 0.53% of 320,000 active;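 active = inhibition above the campaign mean of all compounds plus 3 SD, cut at about 26% in these data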;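 also: competitive labeling of PME-1 active site by serine hydrolase directed probe; 0% = PME-1 with DMSO and 100% = wells lacking PME-1 enzyme; inhibitors block probe labeling so polarization falls and inhibition rises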
PAFAH1B3 inh: PAFAH1B3 (human) inhibition. Q15102. recombinant PAFAH1B3, FP-rhodamine probe, fluorescence polarization. inhibition, % at 3.39 µM. 0.28% of 340,000 active. AID 492972;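 active = inhibition above the screen-wide average of all tested compounds plus 3 SD, cut at about 25% in these data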;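 also: 0% = enzyme with DMSO only and 100% = wells lacking PAFAH1B3 protein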
Target sequence (Q15102 whole entry, looked up): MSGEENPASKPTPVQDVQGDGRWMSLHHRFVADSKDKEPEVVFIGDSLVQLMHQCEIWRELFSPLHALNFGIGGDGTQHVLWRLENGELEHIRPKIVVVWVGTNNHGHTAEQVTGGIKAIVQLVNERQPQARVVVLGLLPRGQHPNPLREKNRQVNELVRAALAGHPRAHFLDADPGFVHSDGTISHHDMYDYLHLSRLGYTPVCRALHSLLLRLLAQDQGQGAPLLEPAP
PAFAH2 inh: inhibitors of human PAFAH2 | Q99487 | recombinant PAFAH2, FP-rhodamine activity probe, fluorescence polarization | inhibition, % at 3.39 µM | 0.99% of 340,000 active;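 active = inhibition above the mean over all tested compounds plus 3 SD, cut at about 30% in these data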;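 also: inhibitors block probe labeling of enzyme so polarization drops; 0% = enzyme with DMSO and 100% = wells lacking PAFAH2 protein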
PAFAH1B2 inh: PAFAH1B2 (human) inhibition; recombinant PAFAH1B2, FP-rhodamine activity probe, fluorescence polarization; inhibition, % at 3.39 µM; 1.2% of 340,000 active; P68402;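 active = inhibition above the mean of all tested compounds plus 3 SD, cut at about 24% in these data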;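 also: 0% = enzyme with DMSO and 100% = wells lacking PAFAH1B2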
Target sequence (P68402 whole entry, looked up): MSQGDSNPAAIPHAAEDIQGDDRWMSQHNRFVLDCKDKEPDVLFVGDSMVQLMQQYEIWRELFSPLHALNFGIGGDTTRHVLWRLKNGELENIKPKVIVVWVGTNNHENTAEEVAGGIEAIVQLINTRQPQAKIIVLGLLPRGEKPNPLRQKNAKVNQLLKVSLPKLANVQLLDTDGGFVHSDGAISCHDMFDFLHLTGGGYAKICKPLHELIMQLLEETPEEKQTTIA
pPAFAH inh: inhibitors of human plasma PAF acetylhydrolase (pPAFAH); Q13093; recombinant pPAFAH, FP-rhodamine probe fluorescence polarization; inhibition, % at 3.39 µM; 1.5% of 330,000 active;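 active = inhibition above the mean inhibition across the screen plus 3 SD, cut at about 25% in these data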;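 also: inhibitors block binding of the rhodamine activity-based probe so polarization drops; 0% = enzyme with DMSO and 100% = wells lacking pPAFAH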
Fam108B counter: Fam108B inhibition, counter-screen for RBBP9 inhibitors; recombinant Fam108B, FP-Rh probe fluorescence polarization; inhibition, % at 9.51 µM; 0.33% of 300,000 active; AID 1947;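 active = inhibition above the screen mean inhibition plus 3 SD, computed separately per campaign, cut at about 18% in these data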;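 also: inhibitors lower polarization as less probe binds the enzyme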
PAFAH2 confirm: PAFAH2 (human) inhibition, confirmed. AID 493030. shares compounds with PAFAH2 inh. 65% of 2,300 active. inhibition, % at 3.39 µM. recombinant PAFAH2, FP-rhodamine activity probe, fluorescence polarization;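 active = mean inhibition over three repeats above a set limit taken from the earlier primary screen, cut at about 30% in these data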;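 also: inhibitor blocks binding of rhodamine activity probe so polarization falls; 0% = enzyme with DMSO and 100% = wells lacking PAFAH2 protein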
An asterisk follows results filed as active.

How did CCOC(=O)CN1C(=O)S/C(=C/c2ccco2)C1=O do in these assays?
PME-1 primary: -1; PAFAH1B3 inh: 4; PAFAH2 inh: 5; PAFAH1B2 inh: 6; pPAFAH inh: 4; Fam108B counter: -1

What do the screens show for `CCOC(=O)C1=C(COc2ccccc2)NC(=O)NC1c1cccc([N+](=O)[O-])c1` (stereo unspecified)?
PME-1 primary: 5; PAFAH1B3 inh: 9; PAFAH2 inh: 2; PAFAH1B2 inh: 3; pPAFAH inh: 0; Fam108B counter: -1

How did Cc1ccc(C(=O)OCC(=O)NC2CCCc3ccccc32)o1 (stereo unspecified) do in these assays?
PME-1 primary: -2; PAFAH1B3 inh: -1; PAFAH2 inh: 33*; PAFAH1B2 inh: 5; pPAFAH inh: 2; PAFAH2 confirm: 9

Results for O=C(CN1CCN(S(=O)(=O)c2ccc(F)c(F)c2)CC1)Nc1ccccc1C(=O)NC1CC1 ?
PME-1 primary: 3; PAFAH1B3 inh: 5; PAFAH2 inh: 2; PAFAH1B2 inh: -1; pPAFAH inh: 2

What do the screens show for `COc1ccc(/C=C/C(=O)OCC(=O)Nc2ccc(C)cc2)cc1S(=O)(=O)N1CCOCC1`?
PME-1 primary: -4; PAFAH1B3 inh: -4; PAFAH2 inh: 71*; PAFAH1B2 inh: 0; pPAFAH inh: 1; Fam108B counter: 4; PAFAH2 confirm: 73*

How did Cc1ccsc1C(=O)OCC(=O)NCc1ccc(Cl)cc1 do in these assays?
PME-1 primary: -2; PAFAH1B3 inh: 4; PAFAH2 inh: 39*; PAFAH1B2 inh: -1; pPAFAH inh: 12; PAFAH2 confirm: 40*

Results for O=c1oc(-c2ccccc2)nc2sc3c(c12)CCC3 ?
PME-1 primary: 4; PAFAH1B3 inh: 8; PAFAH2 inh: 72*; PAFAH1B2 inh: -3; pPAFAH inh: 10; Fam108B counter: 5; PAFAH2 confirm: 74*

Results for Cc1ccc(-c2cccc(CN3CCN(C4CCN(C(C)C)CC4)C(CCO)C3)c2)o1 (stereo unspecified) ?
PME-1 primary: -1; PAFAH1B3 inh: -4; PAFAH2 inh: -8; PAFAH1B2 inh: -1; pPAFAH inh: 0; Fam108B counter: -1

Results for CCCC1(c2ccccc2)NC(=O)N(CC(=O)N(C)Cc2c(F)cccc2Cl)C1=O (stereo unspecified) ?
PME-1 primary: 1; PAFAH1B3 inh: 4; PAFAH2 inh: 5; PAFAH1B2 inh: 3; pPAFAH inh: 4; Fam108B counter: 3

What do the screens show for `Cc1cc(-c2nc3ccccc3c(=O)o2)ccc1[N+](=O)[O-]`?
PME-1 primary: -4; PAFAH1B3 inh: 9; PAFAH2 inh: 70*; PAFAH1B2 inh: 3; pPAFAH inh: -5; Fam108B counter: -2; PAFAH2 confirm: 70*

What do the screens show for `Cc1cc(SCc2ccc(Cl)cc2Cl)nc(=O)[nH]1`?
PME-1 primary: -5; PAFAH1B3 inh: -3; PAFAH2 inh: 13; PAFAH1B2 inh: 4; pPAFAH inh: 14; Fam108B counter: 4

What do the screens show for `CCN(c1ccc(NC(=O)COC(=O)/C=C/c2cccs2)cc1)C(C)C`?
PME-1 primary: 2; PAFAH1B3 inh: 3; PAFAH2 inh: 42*; PAFAH1B2 inh: 3; pPAFAH inh: 10; Fam108B counter: 3; PAFAH2 confirm: 24

What do the screens show for `N#Cc1ccc(NC(=O)COC(=O)c2ccc(F)c(S(=O)(=O)N3CCOCC3)c2)cc1`?
PME-1 primary: -5; PAFAH1B3 inh: 10; PAFAH2 inh: 48*; PAFAH1B2 inh: 1; pPAFAH inh: 7; PAFAH2 confirm: 39*

Results for COc1ccc(Cc2nn3c(-c4ccccc4OC)nnc3s2)cc1 ?
PME-1 primary: 0; PAFAH1B3 inh: 3; PAFAH2 inh: 5; PAFAH1B2 inh: 1; pPAFAH inh: 11; Fam108B counter: -1

How did O=C(CN1C(=O)c2ccccc2S1(=O)=O)NC1CCCCCC1 do in these assays?
PME-1 primary: -8; PAFAH1B3 inh: 1; PAFAH2 inh: 4; PAFAH1B2 inh: 6; pPAFAH inh: -1; Fam108B counter: 2

How did O=C(COC(=O)c1cccs1)Nc1ccc(Cl)cn1 do in these assays?
PAFAH1B3 inh: 10; PAFAH2 inh: 67*; PAFAH1B2 inh: 3; pPAFAH inh: 4; PAFAH2 confirm: 73*

What do the screens show for `Cc1ccc(C(=O)O/N=C2\CCCc3ccccc32)cc1`?
PME-1 primary: 2; PAFAH1B3 inh: 5; PAFAH2 inh: 42*; PAFAH1B2 inh: 5; pPAFAH inh: 11; Fam108B counter: 0; PAFAH2 confirm: 40*

What do the screens show for `Cc1ccc(CNC(=O)CN(c2ccc(Cl)cc2)S(C)(=O)=O)cc1`?
PME-1 primary: -5; PAFAH1B3 inh: 1; PAFAH2 inh: 2; PAFAH1B2 inh: 8; pPAFAH inh: -1; Fam108B counter: 2

What do the screens show for `CC(C)CC(C)c1cc(N)nc2nc3ccccc3n12` (stereo unspecified)?
PME-1 primary: -22; PAFAH1B3 inh: -7; PAFAH2 inh: -13; PAFAH1B2 inh: -2; pPAFAH inh: 4; Fam108B counter: -1

Results for Cc1ccsc1C(=O)OCC(=O)Nc1ccc(Cl)cn1 ?
PAFAH1B3 inh: 12; PAFAH2 inh: 78*; PAFAH1B2 inh: 2; pPAFAH inh: 19; PAFAH2 confirm: 48*

Results for CN(C(=O)COC(=O)/C=C/c1cccs1)C1CCCCC1 ?
PAFAH1B3 inh: 1; PAFAH2 inh: 75*; PAFAH1B2 inh: 0; pPAFAH inh: 2; PAFAH2 confirm: 73*

How did Cc1ccc(CCC(=O)Nc2ccc(N(C)C)cc2)o1 do in these assays?
PME-1 primary: 0; PAFAH1B3 inh: 3; PAFAH2 inh: -4; PAFAH1B2 inh: 1; pPAFAH inh: 8; Fam108B counter: -2

Results for COc1ccc(NC(=O)COC(=O)c2cc3c(s2)CCC3)cc1 ?
PME-1 primary: 0; PAFAH1B3 inh: 4; PAFAH2 inh: 77*; PAFAH1B2 inh: -3; pPAFAH inh: 12; PAFAH2 confirm: 82*

What do the screens show for `Cc1ccc(C(=O)NCCCc2ccccc2)c(Cl)c1`?
PME-1 primary: 2; PAFAH1B3 inh: 6; PAFAH2 inh: 2; PAFAH1B2 inh: 0; pPAFAH inh: 2; Fam108B counter: 2

What do the screens show for `CCOc1ccc(-c2nc3c(s2)CCc2onc(-c4ccc(OC)cc4)c2-3)cc1`?
PME-1 primary: 4; PAFAH1B3 inh: 0; PAFAH2 inh: 1; PAFAH1B2 inh: 6; pPAFAH inh: -1; Fam108B counter: -2
